Drawing on PubChem BioAssay AID759 (NMMLSC, 2007), this text covers GTP binding activity for 64 molecules.

Among all 190,000 compounds or so, about 270 (0.14%) were called active. About 2% were inconclusive and are not listed. This excerpt belongs to a sample that is enriched for actives. Unmarked numbers belong to inactive results.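 How the source made its calls: active means GTP binding activity at least 20% away from the 100% baseline, either lowered as inhibitor or raised as activator; inconclusive means flagged as likely green fluorescent, judged across all proteins in the well; inactive means the rest.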

Sequence of GTPase HRas (Homo sapiens) (P01112 whole entry, looked up): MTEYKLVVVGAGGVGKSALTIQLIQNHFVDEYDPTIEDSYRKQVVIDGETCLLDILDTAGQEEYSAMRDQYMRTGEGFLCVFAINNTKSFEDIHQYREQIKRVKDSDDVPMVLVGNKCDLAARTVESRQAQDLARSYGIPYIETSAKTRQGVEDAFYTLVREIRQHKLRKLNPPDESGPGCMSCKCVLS

The experiment concerns the target GTPase HRas (Homo sapiens) (UniProt P01112). Nature of the experiment: modulators of GTP binding to HRas wildtype, primary screen, biochemical, bead-based flow cytometry, multiplex (AID 759).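 Further: 0% = unlabeled GTP competition control and 100% = no-compound control.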 The settings on record: GST-Ras wt beads, Bodipy-FL-GTP binding, at 10 µM, actives lie on both sides. Background: In flow cytometry, cells or beads pass a laser one at a time.
Take `COc1ccc(O)c(C(=O)c2cnc3c(c2)c(-c2ccc(F)cc2)c(C#N)c(=O)n3C)c1`: the GTP binding activity was 95%.

For `Cc1cc(OC(=O)c2ccccc2Cl)ccc1N1C(=O)CCC1=O`, the GTP binding activity was 97%.

Regarding `COc1cc2nc(CN(C)Cc3ccc(F)cc3)[nH]c(=O)c2cc1OC`, the GTP binding activity is 97%.

Consider `CC(=O)c1sc(NC(=O)C2=NN(c3ccccc3)C(=O)CC2)nc1C`, for which the GTP binding activity is 98%.

In the case of `CCOC(=O)c1cnc2c(c(C)nn2CC)c1Cl`, the GTP binding activity was 96%.

As for `O=C(CNCc1ccc(Cl)cc1)Nc1cccc(C(=O)O)c1`, the GTP binding activity was 95%.

For the molecule `C=C(C)CNC(=S)N/N=C/c1ccccc1OCC(=O)O`, the GTP binding activity was 95%.

Turning to `CC(C)OCCCNC(=S)N1CCC(C(=O)c2ccc3c(c2)OCCO3)CC1`, the GTP binding activity was 95%.

Turning to `CCOc1cc(NC(=S)NCc2ccco2)c(OCC)cc1NC(=O)c1ccco1`, the GTP binding activity was 98%.

For `C=CCOCCN(C)C1=NS(=O)(=O)c2ccccc21`, the GTP binding activity was 100%.

As to `CC(C)(C)C(=O)N(Cc1ccccc1)c1ccccn1`, the GTP binding activity was 95%.

Turning to `S=C(Cc1ccc(Cl)cc1)N1CCOCC1`, the GTP binding activity was 94%.

Turning to `CN(C)c1ccc(NC(=O)CSc2n[nH]c(-c3ccco3)n2)cc1`, the GTP binding activity is 94%.

Turning to `Cc1ccccc1C(=O)Nc1ccc(N2CCCCCC2)cc1`, the GTP binding activity is 96%.

With `CN(C)C(=O)CSc1n[nH]c(-c2ccco2)n1`, the GTP binding activity was 94%.

On to `CN1CCN(CCCCOc2ccccc2-c2ccccc2)CC1`, for which the GTP binding activity was 99%.

For `COc1ccc(C(=O)NC(=S)Nc2ccc(Cl)cn2)cc1OC`, the GTP binding activity is 99%.

Turning to `COc1ccc(/C=C(\C#N)C(=O)ONC2=NCCCCC2)cc1`, the GTP binding activity is 97%.

With `COC(=O)c1nn(-c2cccc(Cl)c2)ccc1=O`, the GTP binding activity was 97%.

In the case of `Nn1c(SCC(=O)Nc2nccs2)nncc1=O`, the GTP binding activity is 96%.

`O=C(CN1CCN(S(=O)(=O)/C=C/c2ccccc2)CC1)Nc1ccc(N2CCOCC2)cc1`: the GTP binding activity is 99%.

As to `Nc1ccc(Cl)c(S(=O)(=O)Nc2ccccc2Cl)c1`, the GTP binding activity is 98%.

For the molecule `C=CCN1C2CCCC1CC(NC(=S)Nc1cccc(OC)c1)C2` (centres undefined), the GTP binding activity is 99%.

As to `Cc1c(Cc2ccccc2)c(=O)oc2cc(OCC(N)=O)ccc12`, the GTP binding activity was 93%.

As for `CCOc1ccc(OCc2cccc(C(=O)N(CC)CC)c2)cc1`, the GTP binding activity is 98%.

For `O=C1N/C(=N\N=C\c2ccco2)SC1Cc1ccc(F)cc1` (centres undefined), the GTP binding activity is 97%.

In the case of `COc1ccc(NC(=O)COC(=O)c2ccncc2)c(OC)c1`, the GTP binding activity was 97%.

Consider `O=c1/c(=C/c2ccc(CNS(=O)(=O)c3ccccc3)o2)sc2n1CCN=2`, for which the GTP binding activity was 78% (active).

`Cc1cccc(NC(=S)Nc2ccc(Cl)c(Cl)c2)c1`: the GTP binding activity was 95%.

On to `Cc1cccc(C(=O)Nc2ccc3c(c2)C(=O)N(CC(C)C)C3=O)c1`, for which the GTP binding activity is 96%.

With `O=C(Nc1ccc(N2CCN(C(=O)C3CC3)CC2)cc1)c1cccs1`, the GTP binding activity is 95%.

With `CCCCNC(=O)Nc1c(C)cc(SC#N)cc1C`, the GTP binding activity is 95%.

On to `Cc1ccc(SCCC(=O)NCc2ccccn2)cc1`, for which the GTP binding activity is 99%.

As for `COc1c(F)c(F)c(C(=O)O)c(Nc2ccccc2C)c1F`, the GTP binding activity is 98%.

Turning to `CCCSc1nc2[nH]ncc2c(=O)[nH]1`, the GTP binding activity was 101%.

With `O=C(O)/C=C/c1cn(-c2ccccc2)nc1-c1cccs1`, the GTP binding activity was 92%.

For the molecule `Cc1cccn2c(CN(C)C3CCCc4ccccc43)c(C(=O)N3CCOCC3)nc12` (centres undefined), the GTP binding activity was 98%.

`CC(C)(C)n1nc2c(c1NC(=O)c1cc3ccccc3o1)CSC2`: the GTP binding activity was 96%.

`S=c1ccc2ccccc2[nH]1`: the GTP binding activity is 98%.

In the case of `O=C(c1ccncc1)c1ccc([N+](=O)[O-])cc1`, the GTP binding activity was 94%.

As to `Nc1ccc(S(=O)(=O)Nc2nccc(/C=C/c3ccc(Br)s3)n2)cc1`, the GTP binding activity was 91%.

For `Cc1ccc(NC(=O)c2oc3ccccc3c2C)c([N+](=O)[O-])c1`, the GTP binding activity is 101%.

In the case of `CC1Cc2ccccc2N1C1=CC(=O)CC(C)(C)C1` (centres undefined), the GTP binding activity was 99%.

In the case of `CSc1ncccc1C(=O)N1CCCC(CCC(=O)NCc2ccccc2F)C1` (centres undefined), the GTP binding activity is 100%.

Take `Cc1[nH]c2c(C(=O)N3CCCC(CCC(=O)NCc4ccccc4F)C3)cccc2c1C` (centres undefined): the GTP binding activity is 106%.

Take `O=C(Nc1ccccc1C(=O)N1CCOCC1)c1ccc(CSc2ccccc2)cc1`: the GTP binding activity was 100%.

Take `Cc1ccc(S(=O)(=O)N(C)c2ccc(OCC(=O)NC3=NCCS3)cc2)cc1`: the GTP binding activity is 99%.

As to `O=C(Nc1ccccc1F)c1ccccc1-c1ccccc1`, the GTP binding activity is 76% (active).

Consider `CC(=O)Nc1ccc(NC(=O)COc2ccc(S(=O)(=O)NC(C)c3ccccc3)cc2)cc1` (centres undefined), for which the GTP binding activity is 114%.

As to `Cc1cc(/C=N/NC(N)=O)c(C)n1C1CCCCC1`, the GTP binding activity is 100%.

With `CC(C)(O)C#Cc1ncc(C(F)(F)F)cc1Cl`, the GTP binding activity is 98%.

As for `CCOCCCNCc1ccc(OCc2ccc(F)cc2)c(OC)c1`, the GTP binding activity is 97%.

Take `O=C(NCc1ccc(F)cc1)C(c1ccccc1)N(C(=O)c1csnn1)C1CC1` (centres undefined): the GTP binding activity is 95%.

For `CCC(=O)/C(=C(/O)c1ccccc1)c1nc2ccccc2[nH]1`, the GTP binding activity is 98%.

As to `CNC(=O)NC(=O)CSc1nnc(-c2ccc(F)cc2)n1CC1CCCO1` (centres undefined), the GTP binding activity is 97%.

On to `COc1ccc(/C=C/CN2CCN(Cc3ccc(C)cc3)C(CCO)C2)cc1` (centres undefined), for which the GTP binding activity is 105%.

On to `CCN(CC)c1ccc2c(Nc3ccccc3)c(C=O)c(=O)oc2c1`, for which the GTP binding activity was 93%.

With `O=C(OCC1O[C@@H](OC(=O)c2cc(O)c(O)c(O)c2)[C@@H](OC(=O)c2cc(O)c(O)c(O)c2)[C@@H](OC(=O)c2cc(O)c(O)c(O)c2)[C@@H]1OC(=O)c1cc(O)c(O)c(O)c1)c1cc(O)c(O)c(O)c1` (some centres undefined), the GTP binding activity is 79% (active).

Regarding `CN(/C(=N/S(=O)(=O)c1cccs1)c1ccccc1)c1ccc(O)cc1`, the GTP binding activity was 88%.

Take `COc1ccc(S(=O)(=O)Nc2cccnc2)c(Cl)c1Cl`: the GTP binding activity was 93%.

Take `CC(CC(=O)O)CC(=O)NNC(=O)c1cccc(Br)c1` (centres undefined): the GTP binding activity is 95%.

Take `CN(C(=O)CSc1nncc2ccccc12)C1CCCCC1`: the GTP binding activity was 96%.

Consider `COc1cc(N/C=C2\CC(=O)NC(C)=C2C#N)cc(OC)c1OC`, for which the GTP binding activity is 102%.

Take `O=C(CCN1CCCCC1)N=Nc1c(O)[nH]c2ccccc12`: the GTP binding activity is 98%.
